# Compound activity from PubChem BioAssay.
# PLAP activator: activators of human placental alkaline phosphatase; hit rate 1.2% among 96,000; purified PLAP enzyme, luminescent substrate read-out; hits give high values; AID 696; P05187; activation fold at 20 µM; in the data active = activation fold above about 2
# CYP2C9 inh: human CYP2C9 inhibition | CYP2C9 Supersomes, luciferin-H conversion, luminescence | P11712 | inhibition, % at 5 µM | hit rate 20% among 96,000;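 active = blocking of liver enzyme CYP2C9 beyond about 50% at 5 µM, limit read from the data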
# Target sequence (P11712 whole entry, looked up): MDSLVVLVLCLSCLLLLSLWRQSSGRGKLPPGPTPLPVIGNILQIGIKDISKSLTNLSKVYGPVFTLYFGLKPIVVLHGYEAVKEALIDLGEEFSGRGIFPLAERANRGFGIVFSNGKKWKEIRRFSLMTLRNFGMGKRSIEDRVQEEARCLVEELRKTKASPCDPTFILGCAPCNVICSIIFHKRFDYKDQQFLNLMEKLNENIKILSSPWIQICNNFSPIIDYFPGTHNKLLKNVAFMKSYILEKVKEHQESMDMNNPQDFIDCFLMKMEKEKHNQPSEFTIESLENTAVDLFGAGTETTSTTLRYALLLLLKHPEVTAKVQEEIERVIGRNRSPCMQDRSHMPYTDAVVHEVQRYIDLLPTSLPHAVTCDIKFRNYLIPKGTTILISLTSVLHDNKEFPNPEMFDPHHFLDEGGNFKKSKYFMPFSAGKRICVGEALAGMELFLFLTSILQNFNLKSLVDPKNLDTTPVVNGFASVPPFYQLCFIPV
# CYP2C9 activ: increases human cytochrome P450 2C9 activity; P11712; recombinant CYP2C9, luciferin-H conversion, luminescence; hits give high values; factor 1 = untreated enzyme, 0 = blocked; activation factor at 5 µM; hit rate 1.4% among 96,000;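 active = activation factor of 2 or more for CYP2C9 at a 5 µM dose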;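 also: 0 = sulfaphenazole-blocked wells and 1 = vehicle-only wells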
# CYP2C19 inhib: blocks human cytochrome P450 2C19 | CYP2C19 Supersomes, luciferin-H EGE luminescence, 30 min | inhibition, % at 5 µM | hit rate 21% among 96,000;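 active = CYP2C19 inhibition above a set limit at 5 µM in the primary screen, cut at about 50% in these data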;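 also: plate controls were negative control wells for no effect and 2.5 mM tranylcypromine positive control for full effect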
# CYP2C19 activ: cytochrome P450 2C19 (human) activation | recombinant CYP2C19, luciferin-H EGE luminescence; hits give high values; 0 = fully inhibited enzyme, 1 = untreated enzyme | activation factor at 5 µM | 96,000 tested, under 10 active | AID 1025;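 active = activation factor of at least 2 at 5 µM in the primary screen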;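 also: 0 = wells with 2.5 mM tranylcypromine and 1 = vehicle-only wells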
# The depositor's hits bear a star; . = no result given. The list is not random: actives were taken first. Their share in the collection is about 31%.
SMILES,PLAP activator,CYP2C9 inh,CYP2C9 activ,CYP2C19 inhib,CYP2C19 activ
CCCCNC(=O)c1ccccc1NC(=O)CCSc1ccccc1,0.8,81*,0.2,93*,0.1
Nn1c(-c2ccco2)n[nH]c1=S,0.7,9,0.9,2,1
O=C(CSc1nnnn1C1CCCC1)Nc1ccc(F)cc1,0.8,10,0.9,31,0.7
Cc1noc(C)c1COc1cccc(C(=O)N2CCN(C/C=C/c3ccccc3)CC2)c1,1.5,88*,0.1,90*,0.1
COc1ccc(Cn2nnnc2CN(Cc2cc3cc(C)ccc3[nH]c2=O)C2CCCC2)cc1,0.9,25,0.7,25,0.7
CN(C)CCNc1nc2c(c(=O)[nH]c(=O)n2C)n1CC(O)COc1ccc(Cl)cc1Cl (stereo not given),1.4,10,0.9,9,0.9
CC(=O)Oc1ccc(-c2cccc(C(=O)Oc3ccccc3)c2)cc1,1.2,-13,1.1,-8,1.1
O=S(=O)(c1ccccc1)N(CC(O)Cn1c2ccccc2c2ccccc21)c1ccccc1 (stereo not given),1.2,79*,0.2,50,0.5
CC(=O)Nc1cccc(NC(=O)CSc2ncc(-c3ccc(Cl)cc3)n2Cc2ccco2)c1,1.8,42,0.6,48,0.5
Cc1ccc[n+](CC(=O)Nc2ccc([N+](=O)[O-])cc2Cl)c1,0.9,-9,1.1,28,0.7
COc1cc(C)c(S(=O)(=O)n2nnc3ccccc32)cc1C,1,-32,1.3,-20,1.2
Cc1ccc(C2NC(=O)NC3=C2CCc2ccccc23)cc1 (stereo not given),1.1,33,0.7,95*,0.1
Cn1c(=O)n(CCCOc2ccc(Br)cc2)c2ccccc21,1.2,8,0.9,70*,0.3
O=S(=O)(c1cccc(S(=O)(=O)N2CCOCC2)c1)N1CCCCC1,1.2,24,0.8,41,0.6
Cc1ccc(S(=O)(=O)Nc2cccnc2)cc1,1.1,2,1,15,0.8
O=C(Cc1ccccc1)NC1CCN(S(=O)(=O)c2ccc(C(=O)O)cc2)CC1,0.9,24,0.8,4,1
O=C(NCCN1CCN(c2ccccc2)CC1)C1CCCN(S(=O)(=O)c2cnc[nH]2)C1 (stereo not given),1.7,19,0.8,12,0.9
Cc1cc(C)c(S(=O)(=O)Nc2ccc(O)cc2)cc1C,1,-12,1.1,97*,0
COc1cccc(NC(=O)CSC2=C(C#N)C(c3ccco3)C3=C(CCCC3=O)N2)c1 (stereo not given),1,66*,0.3,60*,0.4
CCOC(=O)c1cnc(SCC(=O)Nc2cc(C(F)(F)F)ccc2N2CCOCC2)nc1N,1.2,5,1,4,1
COc1ccc(/C=C/c2ccncc2)c2ccccc12,1.2,54*,0.5,88*,0.1
O=C(CCc1nc2ccccc2[nH]c1=O)OCC(=O)c1cccc2ccccc12,1.1,-13,1.1,-5,1.1
CC(C)Oc1ccc(C(=O)O)c(C(=O)O)c1,0.9,3,1,28,0.7
CSCCC(NS(=O)(=O)c1ccc2ccccc2c1)C(=O)O (stereo not given),1.3,12,0.9,-10,1.1
O=[N+]([O-])c1ccccc1N/N=C\c1ccccc1Cl,0.5,33,0.7,64*,0.4
SMILES,PLAP activator,CYP2C9 inh,CYP2C9 activ,CYP2C19 inhib,CYP2C19 activ
O=c1oc2c(CN3CCCCCC3)c(O)ccc2cc1-c1nc2ccccc2[nH]1,2.4*,19,0.8,11,0.9
NC(=O)Cc1cn(-c2ncc(C(F)(F)F)cc2Cl)c2ccccc12,1.2,49,0.5,48,0.5
COc1ccccc1/C=N/n1c(N)c(S(=O)(=O)c2cccs2)c2nc3ccccc3nc21,1.2,1,1,-11,1.1
O=C(CSc1ccc(Cl)cc1)Nc1cccc(NC(=O)c2ccco2)c1,0.9,77*,0.2,39,0.6
COC(=O)CSc1nnc(-c2cccnc2)n1-c1cccc(OC)c1,1.1,13,0.9,31,0.7
Cc1occc1-c1nc(-c2ccncc2)no1,1,68*,0.3,98*,0
Cc1cc(C)c2nc(C(F)(F)F)nc(NCCCN3CCOCC3)c2c1,1.6,32,0.7,34,0.7
CCCN(CCC)S(=O)(=O)c1cccc(C(=O)Nc2ccc3c(c2)OCO3)c1,0.8,63*,0.4,43,0.6
CC1(C)C(=O)OC(C(=O)c2ccc(C(C)(C)C)cc2)C(C)(C)C1=O (stereo not given),1,40,0.6,5,0.9
C=CCN(c1ccc(C(=O)N2CCCC2)cc1)S(C)(=O)=O,1.4,4,1,7,0.9
COC(=O)c1sc2ccccc2c1-n1cccc1C(=O)C(=O)Nc1ccc(Cl)cc1,0.9,99*,0,23,0.8
O=C(CN1CCOCC1)Nc1ncc(Cc2ccccc2Cl)s1,2*,-12,1.1,-8,1.1
Cc1ccc(SCC(=O)NCC(C)C)cc1,1,50*,0.5,75*,0.3
Cc1ccc(-n2c(SCc3ccc(C#N)cc3)nnc2-c2ccccn2)cc1,1.6,51*,0.5,50*,0.5
COc1ccccc1NC(=O)Cn1cnc2c(cnn2-c2ccc(C)c(C)c2)c1=O,0.9,14,0.9,2,1
O=C1C2ON(c3ccccc3)C(c3cccnc3)C2C(=O)N1c1ccc(Cl)c(Cl)c1 (stereo not given),1.3,46,0.5,68*,0.3
O=C(CN1CCC(n2nnc3ccccc32)CC1)Nc1ccc2c(c1)CCC2,1.4,62*,0.4,68*,0.3
CCCCSc1nc(C)cc(SCC(=O)N/N=C/c2cccc(OC)c2O)n1,1.1,64*,0.4,33,0.7
CCSC1=C(C#N)C(c2ccccc2Cl)CC(=O)N1 (stereo not given),0.9,18,0.8,30,0.7
CC(NC(=O)C(Cc1ccccc1)NC(=O)c1ccccc1)C(=O)O (stereo not given),1,10,0.9,-3,1
CCC(C)NC(=O)C1(C)CCC(=O)N1Cc1ccccc1OC (stereo not given),1.3,-23,1.2,1,1
C=CCn1c(SCC(=O)Nc2ccc(N(C)C)cc2)nnc1-c1cccc(C)c1,1.2,37,0.6,29,0.7
Cn1c(=O)c2cc(S(=O)(=O)NC(C(=O)NCc3cccnc3)c3ccccc3)ccc2n(C)c1=O (stereo not given),1,13,0.9,29,0.7
O=C(CN1CCN(Cc2ccccc2)CC1)NC(=O)NC1CCCCC1,1.2,8,0.9,2,1
COc1cccc(C(=O)Nc2cccc(SC)c2)c1,0.7,41,0.6,87*,0.1
